Inconclusive results are not listed. Activity calls are given as the source filed them. The calls were made as follows, unless noted: active = hit-call score of the fitted dose curve at least 0.9, where 1 is the maximum; inactive = score below 0.9.
Legend:
[1] = biological target: Myc proto-oncogene protein (Homo sapiens) (UniProt P01106); experiment: ATG_Myc_CIS: Attagene CIS-FACTORIAL HepG2 Assay for human Myelocytomatosis (Myc) Proto-Oncogene Transcription Factor (AID 2282990); details: HepG2, Attagene cis-reporter transcription factor activity; actives raise or lower the signal
Myc proto-oncogene protein (Homo sapiens), sequence (P01106 whole entry, looked up): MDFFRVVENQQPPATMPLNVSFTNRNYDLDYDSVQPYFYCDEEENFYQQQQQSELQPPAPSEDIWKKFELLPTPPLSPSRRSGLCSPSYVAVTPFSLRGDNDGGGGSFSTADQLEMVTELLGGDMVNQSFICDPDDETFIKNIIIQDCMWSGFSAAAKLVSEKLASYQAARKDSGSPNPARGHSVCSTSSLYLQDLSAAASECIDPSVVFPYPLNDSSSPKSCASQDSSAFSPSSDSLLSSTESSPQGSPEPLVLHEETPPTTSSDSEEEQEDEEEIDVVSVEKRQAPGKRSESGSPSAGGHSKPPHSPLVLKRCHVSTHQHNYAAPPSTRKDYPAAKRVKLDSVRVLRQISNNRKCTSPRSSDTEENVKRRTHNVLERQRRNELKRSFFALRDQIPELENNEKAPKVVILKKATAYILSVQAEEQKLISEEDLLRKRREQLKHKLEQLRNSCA
Procedure, shortened: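 DMSO-normalised, bidirectionally fitted reporter mRNA signal. HepG2 cells transfected with cis reporter constructs, treated 24 h; transcripts detected by RT-PCR, 6-FAM primer extension and CE.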

[2] = ATG_NRF2_ARE_CIS: Attagene CIS-FACTORIAL HepG2 Assay for human Nuclear Factor Erythroid 2 Related Factor 2 (NFR2) response to Antioxidant Response Elements (ARE) (AID 2282992); details: HepG2 Attagene ARE/NRF2 reporter, transcription factor activity; actives raise or lower the signal
Procedure, shortened: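 Endogenous transcription factor activity read out as reporter transcript levels (RT-PCR plus capillary electrophoresis, fluorescence) in transiently transfected HepG2 cells. Measured at 24 h after dosing; gain or loss of signal fitted versus DMSO.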

[3] = ATG_Oct_MLP_CIS: Attagene CIS-FACTORIAL HepG2 Assay for human Octamer-Binding Transcription Factor (Oct) (AID 2282993); details: HepG2 Attagene cis-factorial Oct reporter, mRNA; actives raise or lower the signal
Procedure, shortened: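 Readout is reporter transcript level from RT-PCR with fluorescent primer extension and capillary electrophoresis, fitted in both directions against DMSO. Transfected HepG2 reporter units report endogenous factor activity after 24 h dosing.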

[4] = biological target: Cellular tumor antigen p53 (Homo sapiens) (UniProt P04637); experiment: ATG_p53_CIS: Attagene CIS-FACTORIAL HepG2 Assay for human p53 Transcription Factor (AID 2282994); details: HepG2 p53 cis-element reporter, Attagene mRNA; actives raise or lower the signal
Cellular tumor antigen p53 (Homo sapiens), sequence (P04637 whole entry, looked up): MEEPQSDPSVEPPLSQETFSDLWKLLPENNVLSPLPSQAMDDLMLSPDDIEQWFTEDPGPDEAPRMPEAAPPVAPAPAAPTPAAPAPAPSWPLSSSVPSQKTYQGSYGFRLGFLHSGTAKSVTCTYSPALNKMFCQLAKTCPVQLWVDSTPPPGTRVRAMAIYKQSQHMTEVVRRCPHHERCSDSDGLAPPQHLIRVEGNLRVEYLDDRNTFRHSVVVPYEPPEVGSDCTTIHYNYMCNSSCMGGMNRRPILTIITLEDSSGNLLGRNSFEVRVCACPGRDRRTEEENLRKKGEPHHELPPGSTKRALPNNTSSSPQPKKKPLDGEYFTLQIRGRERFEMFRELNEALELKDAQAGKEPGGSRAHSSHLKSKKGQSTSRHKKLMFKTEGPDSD
Procedure, shortened: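 Endogenous p53 activity read in transiently transfected HepG2 from a cis-element-driven reporter transcript after 24 h exposure. RNA reverse-transcribed, PCR-amplified, fluorescently labelled and sized by capillary electrophoresis; gain or loss fitted against DMSO baseline.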

[5] = BSK_3C_TissueFactor: BioMAP Diversity Plus: 3C Assay for Tissue Factor Biomarker Activity (AID 2282997); details: BioMAP 3C HUVEC, tissue factor biomarker readout; actives raise or lower the signal
Procedure, shortened: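 Readout: Tissue Factor ELISA. Cells: human primary umbilical vein endothelium. Time: 24 h after dosing. Analysis: bidirectional fit, DMSO baseline.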

[6] = BSK_3C_uPAR: BioMAP Diversity Plus: 3C Assay for Urokinase-type plasminogen activator receptor (uPAR) Biomarker Activity (AID 2282998); details: BioMAP 3C HUVEC, uPAR biomarker ELISA; actives raise or lower the signal
Procedure, shortened: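 Cell-surface uPAR on HUVEC (3C system) read by ELISA at 24 h post-treatment, with DMSO as baseline and fitting in both directions. Parallel cultures stained with SRB to flag overt cytotoxicity.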

[7] = BSK_3C_VCAM1: BioMAP Diversity Plus: 3C Assay for Vascular cell adhesion molecule 1 (VCAM1) Biomarker Activity (AID 2282999); details: BioMAP 3C HUVEC, VCAM1 ELISA, cytokine-stimulated; actives raise or lower the signal
Procedure, shortened: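 Vascular primary endothelium (human umbilical vein) was exposed to chemicals and assayed 24 h later. VCAM-1 levels came from ELISA, with DMSO serving as baseline for bidirectional fitting.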

[8] = BSK_4H_Eotaxin3: BioMAP Diversity Plus: 4H Assay for Eotaxin 3 Biomarker Activity (AID 2283000); details: primary human endothelial cells (HUVEC); actives raise or lower the signal
Procedure, shortened: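 HUVEC, 24 h post-dose, ELISA for Eotaxin-3/CCL26. Gain or loss of signal fitted bidirectionally vs DMSO baseline.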

[9] = biological target: human Peroxisome Proliferator-activated Receptor alpha (PPARa), PPARA (gene 5465) (UniProt Q07869); experiment: ATG_PPARa_TRANS: Attagene TRANS-FACTORIAL HepG2 Assay for human Peroxisome Proliferator-activated Receptor alpha (PPARa) (AID 2283001; active = hit-call score of the fitted dose curve at least 0.9, where 1 is the maximum)
human Peroxisome Proliferator-activated Receptor alpha (PPARa), PPARA (gene 5465), sequence (Q07869 whole entry, looked up, the tested form may be a part): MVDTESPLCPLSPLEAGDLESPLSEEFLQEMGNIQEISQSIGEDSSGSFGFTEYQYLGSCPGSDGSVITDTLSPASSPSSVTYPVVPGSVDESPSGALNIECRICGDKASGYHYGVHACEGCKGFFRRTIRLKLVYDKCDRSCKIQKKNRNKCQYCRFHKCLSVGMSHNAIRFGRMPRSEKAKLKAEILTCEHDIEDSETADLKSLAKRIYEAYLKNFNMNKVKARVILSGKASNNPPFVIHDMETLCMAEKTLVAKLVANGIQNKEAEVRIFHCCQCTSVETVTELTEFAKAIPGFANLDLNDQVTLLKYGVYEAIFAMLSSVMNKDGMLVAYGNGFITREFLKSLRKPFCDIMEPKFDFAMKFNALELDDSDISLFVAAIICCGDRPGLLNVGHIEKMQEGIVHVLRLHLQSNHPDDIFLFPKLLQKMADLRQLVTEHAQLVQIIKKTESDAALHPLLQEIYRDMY
Procedure, shortened: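 Exposure: 24 h, transiently transfected HepG2 cells. Endpoint: GAL4-UAS reporter mRNA, RT-PCR with capillary electrophoresis fluorescence. Baseline: DMSO; increases fitted.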

[10] = biological target: human Peroxisome Proliferator-activated Receptor delta (PPARd), PPARD (gene 5467) (UniProt Q03181); experiment: ATG_PPARd_TRANS: Attagene TRANS-FACTORIAL HepG2 Assay for human Peroxisome Proliferator-activated Receptor delta (PPARd) (AID 2283002; active = hit-call score of the fitted dose curve at least 0.9, where 1 is the maximum)
human Peroxisome Proliferator-activated Receptor delta (PPARd), PPARD (gene 5467), sequence (Q03181 whole entry, looked up, the tested form may be a part): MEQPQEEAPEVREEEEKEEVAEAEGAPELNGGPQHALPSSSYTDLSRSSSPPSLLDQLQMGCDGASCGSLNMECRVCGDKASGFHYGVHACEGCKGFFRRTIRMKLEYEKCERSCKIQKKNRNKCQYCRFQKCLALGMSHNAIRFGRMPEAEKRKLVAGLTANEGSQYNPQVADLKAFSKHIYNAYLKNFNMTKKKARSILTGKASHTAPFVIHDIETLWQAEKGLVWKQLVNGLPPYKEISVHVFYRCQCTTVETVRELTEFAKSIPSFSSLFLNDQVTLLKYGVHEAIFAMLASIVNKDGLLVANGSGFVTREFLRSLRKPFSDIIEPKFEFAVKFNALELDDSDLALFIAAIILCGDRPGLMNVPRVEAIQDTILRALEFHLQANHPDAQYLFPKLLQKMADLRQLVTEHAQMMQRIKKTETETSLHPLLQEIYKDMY
Procedure, shortened: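 Measured quantity: GAL4-UAS reporter transcript induction in HepG2 after 24 h chemical dosing, with NR-Gal4 chimeras supplied by transient transfection. Detection by RT-PCR and capillary electrophoresis; upward fit against DMSO.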

[11] = read-out: Intercellular Adhesion Molecule 1 (ICAM1), ICAM1 (gene 3383); experiment: BSK_3C_ICAM1: BioMAP Diversity Plus: 3C Assay for Intercellular Adhesion Molecule 1 (ICAM1) Biomarker Activity (AID 2283003); details: primary human endothelial cells (HUVEC); actives raise or lower the signal
Procedure, shortened: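 ELISA read-out of ICAM-1; HUVEC (primary human), 3C system, 24 h post-dosing; bidirectional fit vs DMSO baseline.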

[12] = BSK_3C_Proliferation: Cell Proliferation Assessment in the BioMAP Diversity Plus: 3C Assay (AID 2283006); details: primary human endothelial cells (HUVEC);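 also: potency may reflect either rise or fall in cell number versus DMSO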
Procedure, shortened: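 HUVEC, sub-confluent; 48 h chemical exposure; 10% TCA fix, 0.1% SRB stain, A560 total protein. Gain or loss of signal fitted both directions vs DMSO control.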

[13] = biological target: Peroxisome proliferator-activated receptor gamma (Homo sapiens) (UniProt P37231); experiment: ATG_PPARg_TRANS: Attagene TRANS-FACTORIAL HepG2 Assay for human Peroxisome Proliferator-activated Receptor-gamma (PPARg) (AID 2283007; active = hit-call score of the fitted dose curve at least 0.9, where 1 is the maximum)
Peroxisome proliferator-activated receptor gamma (Homo sapiens), sequence (P37231 whole entry, looked up): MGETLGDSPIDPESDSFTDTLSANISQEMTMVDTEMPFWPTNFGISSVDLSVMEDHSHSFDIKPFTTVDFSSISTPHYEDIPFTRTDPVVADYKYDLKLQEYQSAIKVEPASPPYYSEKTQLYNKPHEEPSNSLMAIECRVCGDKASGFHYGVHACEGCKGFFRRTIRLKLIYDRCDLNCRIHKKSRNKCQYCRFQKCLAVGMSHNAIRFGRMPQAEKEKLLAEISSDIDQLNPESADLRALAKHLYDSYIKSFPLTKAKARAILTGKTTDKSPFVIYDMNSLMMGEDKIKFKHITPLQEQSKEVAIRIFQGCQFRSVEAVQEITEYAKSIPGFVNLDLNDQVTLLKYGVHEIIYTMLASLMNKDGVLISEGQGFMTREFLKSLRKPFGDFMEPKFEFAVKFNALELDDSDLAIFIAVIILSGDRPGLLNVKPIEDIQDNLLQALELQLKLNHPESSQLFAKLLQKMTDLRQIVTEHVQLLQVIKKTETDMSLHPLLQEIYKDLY
Procedure, shortened: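 Twenty-four hours after chemical dosing of transiently transfected HepG2 cells, isolated RNA was converted to cDNA, reporter sequences amplified and 6-FAM-labelled, then HpaI-digested and analysed by capillary electrophoresis. Signal increase against DMSO was fitted.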

[14] = biological target: Nuclear receptor subfamily 1 group I member 2 (Homo sapiens) (UniProt O75469); experiment: ATG_PXR_TRANS: Attagene TRANS-FACTORIAL HepG2 Assay for human Pregnane X Receptor (PXR) (AID 2283008; active = hit-call score of the fitted dose curve at least 0.9, where 1 is the maximum)
Nuclear receptor subfamily 1 group I member 2 (Homo sapiens), sequence (O75469 whole entry, looked up, the tested form may be a part): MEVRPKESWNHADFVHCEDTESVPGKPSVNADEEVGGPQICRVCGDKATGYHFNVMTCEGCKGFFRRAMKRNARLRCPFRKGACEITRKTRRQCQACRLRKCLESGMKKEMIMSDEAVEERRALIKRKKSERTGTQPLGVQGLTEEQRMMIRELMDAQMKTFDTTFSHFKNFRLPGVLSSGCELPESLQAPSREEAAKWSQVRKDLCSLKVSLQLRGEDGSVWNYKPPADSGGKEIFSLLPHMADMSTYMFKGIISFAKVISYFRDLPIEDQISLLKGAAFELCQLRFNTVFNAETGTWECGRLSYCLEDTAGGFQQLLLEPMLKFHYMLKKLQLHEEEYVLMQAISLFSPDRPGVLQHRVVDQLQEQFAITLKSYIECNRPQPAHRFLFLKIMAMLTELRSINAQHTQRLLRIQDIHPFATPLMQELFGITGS
Procedure, shortened: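 Transactivation by exogenous PXR–GAL4 fusion measured as reporter transcript induction after 24 h compound treatment of transfected human HepG2 cells. Read-out via RT-PCR and capillary electrophoresis of labelled fragments, fitted upward relative to DMSO.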

[15] = biological target: human RAR-related Orphan Receptor beta (RORb), RORB (gene 6096) (UniProt Q92753); experiment: ATG_RORb_TRANS: Attagene TRANS-FACTORIAL HepG2 Assay for human RAR-related Orphan Receptor beta (RORb) (AID 2283010; active = hit-call score of the fitted dose curve at least 0.9, where 1 is the maximum)
human RAR-related Orphan Receptor beta (RORb), RORB (gene 6096), sequence (Q92753 whole entry, looked up, the tested form may be a part): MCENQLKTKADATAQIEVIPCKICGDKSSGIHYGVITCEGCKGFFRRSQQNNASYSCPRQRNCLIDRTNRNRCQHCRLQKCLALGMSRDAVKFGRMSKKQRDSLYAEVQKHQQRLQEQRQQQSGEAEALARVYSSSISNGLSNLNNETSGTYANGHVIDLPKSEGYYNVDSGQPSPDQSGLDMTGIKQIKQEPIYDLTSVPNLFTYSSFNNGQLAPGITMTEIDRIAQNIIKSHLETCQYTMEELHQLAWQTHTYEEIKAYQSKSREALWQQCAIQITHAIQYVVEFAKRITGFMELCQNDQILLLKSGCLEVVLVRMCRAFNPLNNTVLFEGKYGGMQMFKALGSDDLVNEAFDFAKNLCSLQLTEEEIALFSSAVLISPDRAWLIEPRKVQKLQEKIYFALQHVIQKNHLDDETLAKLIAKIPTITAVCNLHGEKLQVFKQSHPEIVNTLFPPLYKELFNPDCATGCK
Procedure, shortened: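 HepG2, transient MRTU transfection (GAL4-UAS reporters, exogenous NR-Gal4 chimeras); 24 h compound exposure; total RNA → RT-PCR → 6-FAM primer extension → HpaI digest → CE fluorescence. Positive direction vs DMSO baseline.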

[16] = ATG_NF_kB_CIS: Attagene CIS-FACTORIAL HepG2 Assay for human Nuclear Factor Kappa B (NF-kB) (AID 2282991); details: HepG2 Attagene cis-factorial NF-kB reporter mRNA; actives raise or lower the signal
Procedure, shortened: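 Fluorescence of labelled RT-PCR products separated by capillary electrophoresis gives reporter mRNA levels from transfected HepG2 cells exposed 24 h; values are fitted in both directions relative to DMSO.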

[17] = biological target: Retinoic acid receptor alpha (Homo sapiens) (UniProt P10276); experiment: ATG_RARa_TRANS: Attagene TRANS-FACTORIAL HepG2 Assay for human Retinoic Acid Receptor alpha (RARa) (AID 2283005; active = hit-call score of the fitted dose curve at least 0.9, where 1 is the maximum)
Retinoic acid receptor alpha (Homo sapiens), sequence (P10276 whole entry, looked up, the tested form may be a part): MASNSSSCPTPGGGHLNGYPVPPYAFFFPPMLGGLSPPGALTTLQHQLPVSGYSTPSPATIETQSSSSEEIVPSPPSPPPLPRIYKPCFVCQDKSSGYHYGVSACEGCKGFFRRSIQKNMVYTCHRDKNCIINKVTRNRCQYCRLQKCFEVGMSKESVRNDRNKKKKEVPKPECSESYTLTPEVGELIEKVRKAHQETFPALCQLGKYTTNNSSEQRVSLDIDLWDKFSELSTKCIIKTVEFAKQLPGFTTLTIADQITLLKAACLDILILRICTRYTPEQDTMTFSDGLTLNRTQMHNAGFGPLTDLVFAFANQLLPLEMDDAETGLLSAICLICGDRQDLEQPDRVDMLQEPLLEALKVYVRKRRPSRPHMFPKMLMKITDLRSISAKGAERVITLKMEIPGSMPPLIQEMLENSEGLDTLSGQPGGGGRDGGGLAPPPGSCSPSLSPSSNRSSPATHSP
Procedure, shortened: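 HepG2 cells transiently transfected with multiple reporter units expressing chimeric RARα-GAL4 fusion, with GAL4-UAS-driven reporters. After 24 h compound exposure, reporter mRNA induction quantified by RT-PCR and capillary electrophoresis with fluorescent labeling; gain-of-signal fitted relative to DMSO control.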

[18] = biological target: human Retinoic Acid Receptor beta (RARb), RARB (gene 5915) (UniProt P10826); experiment: ATG_RARb_TRANS: Attagene TRANS-FACTORIAL HepG2 Assay for human Retinoic Acid Receptor beta (AID 2283004; active = hit-call score of the fitted dose curve at least 0.9, where 1 is the maximum)
human Retinoic Acid Receptor beta (RARb), RARB (gene 5915), sequence (P10826 whole entry, looked up, the tested form may be a part): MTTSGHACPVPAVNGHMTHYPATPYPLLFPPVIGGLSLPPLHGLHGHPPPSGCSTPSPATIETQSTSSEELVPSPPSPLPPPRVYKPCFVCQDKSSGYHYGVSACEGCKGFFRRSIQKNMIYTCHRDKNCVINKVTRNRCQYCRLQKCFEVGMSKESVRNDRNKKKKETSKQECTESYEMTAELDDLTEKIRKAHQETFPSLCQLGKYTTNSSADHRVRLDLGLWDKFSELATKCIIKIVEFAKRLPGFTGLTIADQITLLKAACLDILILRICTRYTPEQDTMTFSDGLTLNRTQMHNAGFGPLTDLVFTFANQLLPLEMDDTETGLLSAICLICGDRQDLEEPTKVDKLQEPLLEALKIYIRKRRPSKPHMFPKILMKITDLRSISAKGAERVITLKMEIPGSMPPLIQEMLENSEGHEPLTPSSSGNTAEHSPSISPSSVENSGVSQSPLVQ
Procedure, shortened: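 HepG2 cells transiently transfected with multiplexed GAL4-UAS reporter units expressing chimeric NR–Gal4 fusions; 24 h compound exposure. Reporter mRNA quantified by RT-PCR, 6-FAM labelling, HpaI digestion and capillary electrophoresis; gain-of-signal fitted against DMSO baseline.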

[19] = biological target: human Retinoic Acid Receptor gamma (RARg), RARG (gene 5916) (UniProt P13631); experiment: ATG_RARg_TRANS: Attagene TRANS-FACTORIAL HepG2 Assay for human Retinoic Acid Receptor gamma (RARg) (AID 2283009; active = hit-call score of the fitted dose curve at least 0.9, where 1 is the maximum)
human Retinoic Acid Receptor gamma (RARg), RARG (gene 5916), sequence (P13631 whole entry, looked up, the tested form may be a part): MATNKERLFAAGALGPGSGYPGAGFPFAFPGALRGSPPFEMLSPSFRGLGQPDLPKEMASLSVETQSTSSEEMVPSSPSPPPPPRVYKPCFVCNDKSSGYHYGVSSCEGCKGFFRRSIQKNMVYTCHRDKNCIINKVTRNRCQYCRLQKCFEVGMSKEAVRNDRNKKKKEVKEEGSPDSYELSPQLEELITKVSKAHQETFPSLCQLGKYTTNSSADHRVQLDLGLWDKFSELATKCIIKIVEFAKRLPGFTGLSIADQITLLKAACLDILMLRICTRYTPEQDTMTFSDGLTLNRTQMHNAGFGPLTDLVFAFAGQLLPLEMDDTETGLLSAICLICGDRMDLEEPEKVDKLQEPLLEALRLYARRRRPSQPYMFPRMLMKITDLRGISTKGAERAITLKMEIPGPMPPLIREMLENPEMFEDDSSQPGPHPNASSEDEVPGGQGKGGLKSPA
Procedure, shortened: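 Readout: reporter transcript levels via RT-PCR, 6-FAM primer-extension labelling, HpaI digestion and capillary electrophoresis. Cells: HepG2 carrying transfected RARg-GAL4 chimera plus UAS reporter set. Dosing 24 h; DMSO negative control.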

[20] = biological target: human RAR-related Orphan Receptor gamma (RORg), RORC (gene 6097) (UniProt P51449); experiment: ATG_RORg_TRANS: Attagene TRANS-FACTORIAL HepG2 Assay for human RAR-related Orphan Receptor gamma (RORg) (AID 2283011; active = hit-call score of the fitted dose curve at least 0.9, where 1 is the maximum)
Procedure, shortened: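 Readout: reporter transcript induction (RT-PCR, fluorescent primer extension, capillary electrophoresis) after 24 h compound exposure of transiently transfected HepG2 cells carrying a RORg-Gal4 chimera and GAL4-UAS reporters; DMSO served as baseline, with increasing signal fitted.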

Measured: AC50

CCOC(=O)CCN(SN(C)C(=O)Oc1cccc2c1OC(C)(C)C2)C(C)C
inactive: [1] | [3] | [4] | [9] | [10] | [11]
active: [2] 26.2 µM | [5] 31.1 µM | [6] 32.5 µM | [7] 20 µM | [8] 28.8 µM | [12] 23.3 µM | [13] 0.713 µM | [14] 14.5 µM

Cc1cccc(N=Nc2ccc(N(C)C)cc2)c1
active: [2] 5.01 µM
inactive: [1] | [3] | [4] | [9] | [10] | [13] | [14] | [15]

C=C(C)[C@@H]1CC=C(C=O)CC1
active: [2] 80.5 µM | [13] 22.5 µM | [14] 11 µM
inactive: [1] | [16] | [3] | [10]

Brc1ccc(Br)cc1
inactive: [1] | [2] | [3] | [4] | [9] | [10] | [17] | [13] | [15]

C=CC(F)(C(F)(F)F)C(F)(F)C(F)(F)F (stereo unspecified)
inactive: [1] | [16] | [2] | [3] | [18] | [17] | [13] | [19]

CCOC(=O)CC(=O)CCl
inactive: [1] | [9] | [11] | [14] | [15] | [20]
active: [2] 181 µM | [3] 24.3 µM | [4] 148 µM | [6] 0.0141 µM | [7] 20 µM | [8] 20 µM | [12] 20 µM | [13] 22 µM
